# Where “and” joins values, the source holds several entries; their conditions need not be identical. Identical values can stand only once. About 83,000 compounds went through this panel and 20% of them were active in at least one assay; those are over-represented in the sample as a whole.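 Results are percent growth after 48 hours of single-concentration exposure. 100 means growth as in untreated cells, lower positive values show inhibition; negative values down to -100 show cell death.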 Unmarked numbers belong to inactive results. Calls of active or inactive are those of the source. Rule for the calls: active = growth percent below 10; inactive = the rest.
# System: SN12C renal
# Assay: NCI-60 one-dose screen, 48 h (100 = growth as untreated, 0 = no growth, -100 = all killed)
# Settings: 10 µM unless noted
row,Structure (SMILES),growth
1,CCc1cccc2c3c(sc12)C(c1ccc(F)cc1)C(C#N)=C(/N=C/c1ccc(Cl)cc1)O3 (stereo not drawn),32.4%
2,Cc1ccc2c(n1)C(=O)C(Cl)=C(Nc1ccc(C(=O)OC(C)(C)C)cc1)C2=O,88% [9.25 µM]
3,Clc1ccc2[nH]cc(-c3cncn3CCc3ccc4c(c3)OCO4)c2c1,77%
4,CCCCCCCCCC(=O)NC(C)(C)C(=O)N1CCC[C@H]1C(=O)N[C@@H](CC(C)C)C(=O)N[C@@](C)(CC)C(=O)N[C@@H](CCC(N)=O)C(=O)N[C@H](CCC(N)=O)C(=O)NC(C)(C)C(=O)NC(C)(C)C(=O)N[C@@H](CCC(N)=O)C(=O)N[C@H](CC(C)C)C(=O)N[C@H](CO)CC(C)C,-86.4% (active) and -84.1% (active)
5,C=C1CCc2nc(SCC(=O)O)ccc2N1,97.1%
6,CC[C@]12C=CCN3CC[C@@]4(c5ccc(OC)cc5N(C)[C@H]4[C@@](O)(C(=O)OC)[C@@H]1OC(=O)CCN1CCc4ccccc4C1)[C@@H]32,99.4%
7,CCOC(=O)c1cccnc1Nc1ccc(NC(=O)Nc2ccc(Cl)c(C(F)(F)F)c2)cc1,51.3%
8,Cc1ccc(S(=O)(=O)NCCCNc2nccc(-c3[nH]c(-c4ccccc4)nc3-c3ccc(F)c(O)c3)n2)cc1,99.2%
9,O=C(CSc1nnc(-c2ccc(Cl)cc2)n1-c1ccccc1)Nc1ccc(Cl)cc1,16.3%
10,Cc1ccc2c(n1)C(=O)C(Cl)=C(Nc1ccc(C(F)(F)F)cc1)C2=O,91.8%
11,CC(=O)C1=C(C)NC(NNc2ccccc2)=NC1c1ccc([N+](=O)[O-])cc1 (stereo not drawn),98.8%
12,NC(N)=NS(=O)(=O)c1ccc(N=Nc2c(N)nn(-c3ccc([N+](=O)[O-])cc3[N+](=O)[O-])c2N)cc1,101%
13,NCCNC(=O)c1cccc(COc2ccccc2NC(=O)c2cc(Br)c(Br)[nH]2)c1,92.6%
14,COC(=O)CCCNCCCn1ccc2cc(NCc3cccc(-c4ccccc4)c3C)ccc21,73.4%
15,O=C(CCCCCCN1CC(=O)N2[C@@H](c3ccccc3Br)c3[nH]c4ccccc4c3C[C@H]2C1=O)NO,66.3%
16,CCCCOc1ccc(S(=O)(=O)N2CCN(c3nc(C)cc(N4CCOCC4)n3)CC2)cc1,40.4%
17,NS(=O)(=O)c1ccc(CCn2c(-c3ccc(C(=O)O)cc3)nc(-c3ccccc3)c2-c2ccccc2)cc1,101%

row,Structure (SMILES),growth
1,N#C/C(=N\Nc1ccc(F)cc1)C(=O)Nc1cc(-c2ccccc2)nn1-c1ccccc1,1.17% (active)
2,Cn1c2nc3ccccc3c-2cc2ccccc21,33.7%
3,NS(=O)(=O)c1nnc(/N=C/c2c(O)[nH]c3ccccc23)s1,101%
4,NC(=O)c1c(NC(=O)c2ccc(C(F)(F)F)cc2)sc2c1CCC(=O)C2,12.4%
5,O=C(N/N=C\c1ccc([N+](=O)[O-])cc1)c1ccc2nc(-c3ccc(Br)cc3)[nH]c2c1,16.9%
6,C#CCN(C)CCCOc1ccc(NC(=O)CCCCCCC(=O)NO)cc1Cl,41.2%
7,Fc1cc(F)cc(NNC(=S)c2ccccc2)c1,9.96% (active)
8,Fc1ccc(-c2cn3c(-c4c[nH]c5ccc(Br)cc45)csc3n2)cc1,52.4%
9,CC[C@]12C=CCN3CC[C@]4(C(=C(C(=O)OC)C1)Nc1cc5c(cc14)[C@@H]1[C@H](O5)[C@@H](O)[C@@]4(CC)CC(C(=O)OC)=C5Nc6cc(O)ccc6[C@@]56CCN1C46)C32 (stereo partly drawn),13.8%
10,Cc1cc(C)cc(NC2=C(Cl)C(=O)c3nc(C)ccc3C2=O)c1,8.28% (active)
11,COc1ccc2c(c1)c(-c1nn3cc(-c4ccncc4)nc3s1)cn2C,84.3%
12,COC(=O)N1CCN(CCNCc2ccc(NC(=O)c3ccc(C)c(C#Cc4cnc5cccnn45)c3)cc2C(F)(F)F)CC1,39.8%
13,CC(C)(O)c1cncc(-c2ccc3ncc(C#N)c(N4CCc5cc(F)c(Cl)cc54)c3c2)c1,17.1%
14,O=C(/C=C/c1ccc(F)cc1)Nc1cccc2cccnc12,101%
15,C#CCN(C)CCCOc1ccc(NCc2ccc(C(=O)NO)cc2)cc1Cl,37.8%
16,COCCOc1ccc2ncc(C#Cc3cncc(C(=O)Nc4ccc(CN5CCN(C)CC5)c(C(F)(F)F)c4)c3)n2n1,10.2%

# Source: PubChem BioAssay (NCI)
